Holding throughout (assay): log2 ratio of Biotin-Ahx-Ub-VS probe labelling (fragment/DMSO); higher = less target engagement (more negative = stronger competition), active = hit call of the paper (q ≤ 0.05, log2 ratio ≤ -1)
What all share (settings): compound concentration: 200 uM; treatment time: 3 h

For one assay, the target named is T1, USP19 (UniProt O94966).
T1 sequence (whole entry): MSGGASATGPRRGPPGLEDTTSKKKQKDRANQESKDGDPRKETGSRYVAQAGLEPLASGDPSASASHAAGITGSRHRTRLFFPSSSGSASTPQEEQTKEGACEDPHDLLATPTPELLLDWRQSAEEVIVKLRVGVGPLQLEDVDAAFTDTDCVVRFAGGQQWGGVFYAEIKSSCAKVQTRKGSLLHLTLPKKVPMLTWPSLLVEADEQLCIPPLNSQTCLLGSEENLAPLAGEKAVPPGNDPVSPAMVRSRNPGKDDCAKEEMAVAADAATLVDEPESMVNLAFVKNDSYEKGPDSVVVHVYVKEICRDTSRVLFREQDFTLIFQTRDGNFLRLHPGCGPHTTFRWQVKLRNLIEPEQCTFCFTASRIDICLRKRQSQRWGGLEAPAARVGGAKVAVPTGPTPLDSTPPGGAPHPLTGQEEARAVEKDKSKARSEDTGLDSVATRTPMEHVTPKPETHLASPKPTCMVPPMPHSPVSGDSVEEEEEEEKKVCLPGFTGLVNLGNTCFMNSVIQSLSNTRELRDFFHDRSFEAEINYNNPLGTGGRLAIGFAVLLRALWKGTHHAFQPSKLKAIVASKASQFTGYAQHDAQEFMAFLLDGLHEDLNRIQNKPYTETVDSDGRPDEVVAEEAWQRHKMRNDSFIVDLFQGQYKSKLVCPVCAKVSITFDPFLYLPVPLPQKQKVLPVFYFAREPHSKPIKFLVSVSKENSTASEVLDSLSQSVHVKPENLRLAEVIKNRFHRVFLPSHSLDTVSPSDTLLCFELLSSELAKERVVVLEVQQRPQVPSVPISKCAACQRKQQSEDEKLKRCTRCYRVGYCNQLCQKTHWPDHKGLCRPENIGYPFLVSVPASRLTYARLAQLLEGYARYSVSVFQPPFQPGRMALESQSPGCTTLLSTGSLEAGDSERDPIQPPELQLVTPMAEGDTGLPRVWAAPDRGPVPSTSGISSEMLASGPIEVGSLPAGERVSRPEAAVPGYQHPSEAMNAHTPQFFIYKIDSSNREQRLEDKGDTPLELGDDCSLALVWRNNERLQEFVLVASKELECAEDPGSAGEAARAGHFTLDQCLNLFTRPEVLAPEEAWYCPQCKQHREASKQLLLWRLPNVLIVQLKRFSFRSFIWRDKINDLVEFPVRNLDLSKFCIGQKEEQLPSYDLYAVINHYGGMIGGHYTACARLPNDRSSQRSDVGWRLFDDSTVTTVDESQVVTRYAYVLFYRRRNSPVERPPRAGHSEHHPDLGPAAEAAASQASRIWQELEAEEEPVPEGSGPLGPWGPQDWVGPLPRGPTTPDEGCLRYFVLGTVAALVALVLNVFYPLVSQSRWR
Put shortly:
(§1)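 HEK293T lysate in Tris/CHAPS/IGEPAL buffer with protease inhibitors (495 µg per sample) was given fragment at 200 µM or vehicle for 3 h, in triplicate. It then received Biotin-Ahx-Ub-VS at 0.5 µM final for 1 h. Labelled DUBs were NeutrAvidin-enriched, digested with LysC and trypsin, and run by diaPASEF LC-MS/MS. Values are average log2 fragment/vehicle ratios by unpaired t-test on global-median-normalised Spectronaut quantities of proteins with ≥2 unique peptides.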

Another assay concerns the target T2, USP22 (UniProt Q9UPT9).
T2 sequence (whole entry): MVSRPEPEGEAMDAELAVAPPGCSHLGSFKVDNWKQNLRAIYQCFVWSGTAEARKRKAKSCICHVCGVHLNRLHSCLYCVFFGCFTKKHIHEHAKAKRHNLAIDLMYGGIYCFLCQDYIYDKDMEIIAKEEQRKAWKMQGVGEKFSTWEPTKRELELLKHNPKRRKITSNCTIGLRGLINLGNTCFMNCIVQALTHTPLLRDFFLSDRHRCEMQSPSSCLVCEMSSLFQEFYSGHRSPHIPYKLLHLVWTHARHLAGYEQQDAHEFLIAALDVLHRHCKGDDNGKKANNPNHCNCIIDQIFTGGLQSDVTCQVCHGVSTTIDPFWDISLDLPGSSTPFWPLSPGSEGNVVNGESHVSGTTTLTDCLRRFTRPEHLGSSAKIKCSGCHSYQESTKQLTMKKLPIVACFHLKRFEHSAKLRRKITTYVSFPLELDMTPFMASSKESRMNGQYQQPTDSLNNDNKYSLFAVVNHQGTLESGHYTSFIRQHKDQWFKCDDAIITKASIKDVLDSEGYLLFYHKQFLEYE
Put shortly: as §1

A further assay deals with USP24 (UniProt Q9UPU5). In a few lines:
as §1

In a further assay the target is T3, USP25 (UniProt Q9UHP3).
T3 sequence (whole entry): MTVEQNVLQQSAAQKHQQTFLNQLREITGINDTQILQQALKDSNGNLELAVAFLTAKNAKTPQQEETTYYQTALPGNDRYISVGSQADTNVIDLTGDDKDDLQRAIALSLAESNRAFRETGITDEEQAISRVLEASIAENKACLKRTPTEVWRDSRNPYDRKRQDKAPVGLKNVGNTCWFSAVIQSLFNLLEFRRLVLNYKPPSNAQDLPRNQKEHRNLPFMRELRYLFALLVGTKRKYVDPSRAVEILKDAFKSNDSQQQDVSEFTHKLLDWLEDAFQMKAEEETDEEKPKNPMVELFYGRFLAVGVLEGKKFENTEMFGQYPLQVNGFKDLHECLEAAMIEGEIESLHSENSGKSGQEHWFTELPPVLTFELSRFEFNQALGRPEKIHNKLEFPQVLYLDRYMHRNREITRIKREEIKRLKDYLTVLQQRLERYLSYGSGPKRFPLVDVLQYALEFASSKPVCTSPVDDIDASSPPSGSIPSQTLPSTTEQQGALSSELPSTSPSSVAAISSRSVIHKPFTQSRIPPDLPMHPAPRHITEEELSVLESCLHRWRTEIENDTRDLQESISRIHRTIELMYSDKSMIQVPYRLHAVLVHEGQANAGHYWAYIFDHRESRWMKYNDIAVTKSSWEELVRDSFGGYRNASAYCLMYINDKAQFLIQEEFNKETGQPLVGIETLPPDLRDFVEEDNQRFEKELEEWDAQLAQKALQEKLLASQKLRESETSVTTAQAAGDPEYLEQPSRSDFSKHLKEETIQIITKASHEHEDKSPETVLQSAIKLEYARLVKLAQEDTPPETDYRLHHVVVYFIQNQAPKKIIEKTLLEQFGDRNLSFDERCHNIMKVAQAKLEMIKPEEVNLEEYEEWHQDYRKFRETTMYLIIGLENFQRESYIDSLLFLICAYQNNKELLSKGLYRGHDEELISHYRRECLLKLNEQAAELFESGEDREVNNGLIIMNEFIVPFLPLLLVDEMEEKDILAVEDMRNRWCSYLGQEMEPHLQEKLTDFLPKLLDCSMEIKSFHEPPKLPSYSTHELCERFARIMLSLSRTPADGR
In a few lines: as §1

The next assay concerns the target T4, USP28 (UniProt Q96RU2).
T4 sequence (whole entry): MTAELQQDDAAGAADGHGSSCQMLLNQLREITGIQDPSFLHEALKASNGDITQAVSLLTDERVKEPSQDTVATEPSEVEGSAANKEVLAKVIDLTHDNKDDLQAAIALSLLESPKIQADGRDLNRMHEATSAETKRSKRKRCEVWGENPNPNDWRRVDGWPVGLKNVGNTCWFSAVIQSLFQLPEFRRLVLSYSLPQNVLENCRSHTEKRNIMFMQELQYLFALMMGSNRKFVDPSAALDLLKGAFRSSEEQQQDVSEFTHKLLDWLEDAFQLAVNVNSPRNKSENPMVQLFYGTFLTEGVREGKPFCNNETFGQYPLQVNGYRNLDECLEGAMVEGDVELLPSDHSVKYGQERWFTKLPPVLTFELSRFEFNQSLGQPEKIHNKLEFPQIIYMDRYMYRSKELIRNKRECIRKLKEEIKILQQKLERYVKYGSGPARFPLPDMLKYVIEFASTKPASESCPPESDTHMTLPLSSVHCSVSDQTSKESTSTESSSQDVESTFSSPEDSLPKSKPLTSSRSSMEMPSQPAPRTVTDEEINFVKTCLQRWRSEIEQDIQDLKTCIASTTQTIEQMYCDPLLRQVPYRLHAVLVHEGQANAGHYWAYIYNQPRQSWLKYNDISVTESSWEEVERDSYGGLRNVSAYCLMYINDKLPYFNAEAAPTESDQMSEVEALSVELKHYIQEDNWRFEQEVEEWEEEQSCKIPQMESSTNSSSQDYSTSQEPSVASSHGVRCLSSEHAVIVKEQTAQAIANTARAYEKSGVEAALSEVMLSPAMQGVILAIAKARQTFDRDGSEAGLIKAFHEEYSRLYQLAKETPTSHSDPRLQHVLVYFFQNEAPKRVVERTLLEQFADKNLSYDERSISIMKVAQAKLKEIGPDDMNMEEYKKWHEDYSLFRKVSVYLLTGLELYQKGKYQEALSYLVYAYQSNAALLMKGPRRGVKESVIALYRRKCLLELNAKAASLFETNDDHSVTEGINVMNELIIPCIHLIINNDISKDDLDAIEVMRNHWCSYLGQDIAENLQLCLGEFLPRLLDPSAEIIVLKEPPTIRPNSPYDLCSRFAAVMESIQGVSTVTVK
Put shortly: as §1

The values below come from the supplement of paper PMC11732987, “Enantioselective OTUD7B fragment discovery through chemoproteomics screening and high-throughput optimisation” (Communications Chemistry, 2025).

Values without a mark were called inactive.

USP24, sequence (Q9UPU5 whole entry): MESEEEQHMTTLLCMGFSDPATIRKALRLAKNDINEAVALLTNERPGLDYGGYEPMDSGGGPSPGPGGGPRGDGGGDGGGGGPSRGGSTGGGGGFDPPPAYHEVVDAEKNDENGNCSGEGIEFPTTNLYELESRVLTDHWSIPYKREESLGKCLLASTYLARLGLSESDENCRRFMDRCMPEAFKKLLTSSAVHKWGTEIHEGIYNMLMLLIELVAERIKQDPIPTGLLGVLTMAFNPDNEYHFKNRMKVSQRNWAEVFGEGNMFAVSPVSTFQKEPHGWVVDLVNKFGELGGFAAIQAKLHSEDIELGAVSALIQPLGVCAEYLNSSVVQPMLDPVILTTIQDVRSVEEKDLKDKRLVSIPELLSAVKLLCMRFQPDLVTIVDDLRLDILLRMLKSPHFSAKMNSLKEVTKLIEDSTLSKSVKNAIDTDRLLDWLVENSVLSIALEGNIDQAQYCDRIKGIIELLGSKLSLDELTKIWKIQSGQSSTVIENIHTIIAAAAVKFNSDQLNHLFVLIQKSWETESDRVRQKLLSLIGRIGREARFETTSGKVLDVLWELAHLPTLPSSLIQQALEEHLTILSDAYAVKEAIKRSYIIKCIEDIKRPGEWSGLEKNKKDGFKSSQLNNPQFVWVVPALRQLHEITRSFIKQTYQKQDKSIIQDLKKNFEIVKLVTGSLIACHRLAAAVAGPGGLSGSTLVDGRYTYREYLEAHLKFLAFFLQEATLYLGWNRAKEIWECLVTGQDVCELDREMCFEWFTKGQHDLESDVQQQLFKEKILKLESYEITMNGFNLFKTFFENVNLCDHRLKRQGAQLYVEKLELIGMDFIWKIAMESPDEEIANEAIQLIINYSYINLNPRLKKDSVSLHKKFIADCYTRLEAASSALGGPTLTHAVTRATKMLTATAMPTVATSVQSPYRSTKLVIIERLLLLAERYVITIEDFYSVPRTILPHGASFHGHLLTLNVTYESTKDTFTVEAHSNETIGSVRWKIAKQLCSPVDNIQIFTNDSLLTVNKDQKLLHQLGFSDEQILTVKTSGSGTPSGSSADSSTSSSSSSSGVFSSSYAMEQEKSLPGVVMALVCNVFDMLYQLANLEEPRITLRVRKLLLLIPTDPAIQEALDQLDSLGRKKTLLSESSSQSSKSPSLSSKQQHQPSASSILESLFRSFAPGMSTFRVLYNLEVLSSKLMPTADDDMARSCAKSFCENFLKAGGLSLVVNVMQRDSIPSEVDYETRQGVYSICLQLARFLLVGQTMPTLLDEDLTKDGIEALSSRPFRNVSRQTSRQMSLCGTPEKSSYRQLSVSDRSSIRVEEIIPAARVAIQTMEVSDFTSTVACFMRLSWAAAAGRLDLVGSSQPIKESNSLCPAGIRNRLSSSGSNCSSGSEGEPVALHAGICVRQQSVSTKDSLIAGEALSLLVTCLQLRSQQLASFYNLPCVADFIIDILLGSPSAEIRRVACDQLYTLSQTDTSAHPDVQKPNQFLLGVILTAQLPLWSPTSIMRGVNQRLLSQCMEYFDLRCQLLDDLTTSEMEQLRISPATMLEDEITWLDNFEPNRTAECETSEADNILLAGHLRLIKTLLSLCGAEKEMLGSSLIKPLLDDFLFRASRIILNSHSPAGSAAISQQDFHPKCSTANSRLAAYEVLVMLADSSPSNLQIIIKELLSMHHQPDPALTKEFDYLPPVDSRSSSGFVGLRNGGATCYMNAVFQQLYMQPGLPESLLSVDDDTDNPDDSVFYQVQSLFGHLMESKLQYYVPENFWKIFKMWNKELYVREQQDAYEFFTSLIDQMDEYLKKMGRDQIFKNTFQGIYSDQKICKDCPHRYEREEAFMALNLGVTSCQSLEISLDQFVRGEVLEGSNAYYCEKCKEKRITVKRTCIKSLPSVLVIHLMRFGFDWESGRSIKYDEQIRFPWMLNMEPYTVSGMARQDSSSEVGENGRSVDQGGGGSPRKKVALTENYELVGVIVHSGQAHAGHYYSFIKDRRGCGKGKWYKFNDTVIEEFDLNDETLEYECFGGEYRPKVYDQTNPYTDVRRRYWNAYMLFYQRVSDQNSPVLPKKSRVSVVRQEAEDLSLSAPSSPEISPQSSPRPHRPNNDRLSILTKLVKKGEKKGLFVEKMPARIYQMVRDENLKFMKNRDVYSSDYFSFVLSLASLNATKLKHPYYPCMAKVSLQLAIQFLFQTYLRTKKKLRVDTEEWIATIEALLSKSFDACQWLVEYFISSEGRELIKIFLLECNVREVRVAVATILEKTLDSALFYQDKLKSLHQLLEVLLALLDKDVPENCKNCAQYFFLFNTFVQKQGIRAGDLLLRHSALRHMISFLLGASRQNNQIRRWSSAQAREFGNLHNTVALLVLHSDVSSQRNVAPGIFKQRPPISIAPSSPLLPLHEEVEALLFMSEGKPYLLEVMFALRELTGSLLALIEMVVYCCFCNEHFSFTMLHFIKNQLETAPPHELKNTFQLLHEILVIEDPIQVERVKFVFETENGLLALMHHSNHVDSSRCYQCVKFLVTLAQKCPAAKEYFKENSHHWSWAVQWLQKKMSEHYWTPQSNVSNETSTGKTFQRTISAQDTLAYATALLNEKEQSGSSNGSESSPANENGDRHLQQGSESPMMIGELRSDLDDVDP

As for `O=C(CCl)N1CCN(C(=O)N2CCCCC2)CC1`, the “log2 ratio of Biotin-Ahx-Ub-VS probe labelling” value with USP19 is -0.943; with USP22, -0.465; in the assay with USP24, -1.28 (active); in the assay with USP25 it was -1.09 (active); with USP28, -1.23 (active).
